In all, about 360,000 compounds went through this assay and about 9,100 (2.5%) were called active. Roughly 4% stayed inconclusive and do not appear here. Many of the other results were omitted from the sample, so actives are more common in it than they were. Unmarked numbers belong to inactive results. Cut-off read from the data, not from the text of the source: active = max response below about -50%; inconclusive = no clear call, values can overlap the other calls; inactive = above that.
Target: D(3) dopamine receptor (Homo sapiens) (UniProt P35462)
Sequence (P35462 whole entry, looked up): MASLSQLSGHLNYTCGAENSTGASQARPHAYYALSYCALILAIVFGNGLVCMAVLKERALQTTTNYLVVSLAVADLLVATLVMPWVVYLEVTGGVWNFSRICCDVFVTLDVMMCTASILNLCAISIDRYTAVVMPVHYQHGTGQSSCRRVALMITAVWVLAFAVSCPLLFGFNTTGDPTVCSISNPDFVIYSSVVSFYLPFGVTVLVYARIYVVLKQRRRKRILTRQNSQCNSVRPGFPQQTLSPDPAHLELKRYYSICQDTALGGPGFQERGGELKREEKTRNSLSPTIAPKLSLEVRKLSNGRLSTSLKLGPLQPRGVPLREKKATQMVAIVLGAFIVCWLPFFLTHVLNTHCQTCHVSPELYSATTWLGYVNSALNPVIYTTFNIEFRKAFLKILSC
Assay: qHTS of D3 Dopamine Receptor Antagonist: qHTS
Details: D3R cells, DiscoveRx beta-arrestin luminescence, antagonist mode; active compounds read low
In short: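 Cells expressing the human receptor were seeded at 1500 cells/well, incubated overnight at 37 degrees C in 5% CO2, then exposed to library compounds with dopamine controls for 90 minutes at 37 degrees C before luminescent detection.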
% is set by controls: 0 for no effect and ±100 for the full control effect.

Compound | max response, negative = inhibition
CC(C)(O)C1=C[N+](=O)CC=C1 | -16.9%
Brc1ccccc1CN1CCC(Cc2ccccc2)CC1 | -26.3%
CC(=O)N1Cc2cc(C(=O)NCc3cccc(F)c3)nc(-c3cccc(C4=CCCCC4)c3)c2[C@H]1CCO | 40.6%
Cc1ccc(C)c(OCC(=O)NNC(=O)C2CCC2)c1 | 1.58%
COc1ccc(COC[C@H](CC(C)C)N2CCN(C(=O)c3cccc(C(F)(F)F)c3)CCC2=O)cc1 | 0%
COc1ccc(OC)c(NC(=O)CC(Cc2ccccc2OC)C(=O)O)c1 (stereo not drawn) | 2.31%
CC1(C)CC(=O)C=C(NCCCNC2CCCCC2)C1 | 1.63%
N#Cc1ccc(CSc2nnc(-c3ccccn3)n2-c2ccc(Cl)cc2)cc1 | -15.7%
Cc1ccc(C)c(N2CCN(S(=O)(=O)c3ccc4c(c3)oc(=O)n4C)CC2)c1 | 19.9%
CC(NS(=O)(=O)c1ccc(Cl)cc1)C(=O)Nc1ccc2c(c1)OCCO2 (stereo not drawn) | -3.02%
COc1cnc(-c2ccccn2)nc1Oc1ccc(C(C)(C)C)cc1 | -52.8% (active)
O=C(C[n+]1ccc2c(c1)nnn2-c1ccccc1)c1ccc(Cl)cc1 | -54.4% (active)
COc1cccc(CNC(=O)[C@@H]2CCCN2C(=O)[C@@H]2CCCN2C(=O)c2ccccc2)c1 | -10.4%
FC(F)(F)C1CCCN(c2nsc3ccccc23)C1 (stereo not drawn) | -81.7% (active)
COC(=O)C[C@@H]1C=C[C@@H](NC(=O)c2ccc3c(c2)OCO3)[C@@H](CO)O1 | -7.72%
COc1ccc2c(c1OC)C(=O)OC2Nc1nc(-c2ccccc2)cs1 (stereo not drawn) | -73.2% (active)
COC(=O)c1sc(NC(=S)NC(=O)c2ccc(C)cc2)nc1C | 2.14%
Cc1nnc(SC(C)C(=O)c2c[nH]c3ccccc23)n1C1CC1 (stereo not drawn) | 20.8%
CC(C)C[C@H]1CNC(=O)C(=O)N1C[C@@H]1CCCN1C[C@H](Cc1ccccc1)N1C[C@H](CC(C)C)N(CC2CCCCCC2)C(=O)C1=O | -0.867%
COc1ccc(C2=Nc3ccccc3NC(=O)C2N(C(=O)c2cc3ccccc3[nH]2)c2ccccc2)cc1 (stereo not drawn) | -13.2%

Compound | max response, negative = inhibition
Cc1ccc(CNC(=O)Nc2nnc([C@H]3C[C@H](O)[C@@H](CO)O3)s2)cc1 | 10.5%
CCCNC(=O)c1cc(C2CCCN(C(=O)c3ccc4c(c3)CCO4)C2)on1 (stereo not drawn) | 3.62%
CCn1c(COc2ccc(OC)cc2)nnc1SCC(=O)Nc1cc(OC)ccc1OC | 5.77%
COc1ccc(Br)cc1/C=N/Nc1ccc(S(=O)(=O)Nc2ccccc2C(=O)O)cc1[N+](=O)[O-] | -66% (active)
CN(C)CCOc1ccc(Cl)cc1C(C)(C)C | -51.2% (active)
COC(=O)[C@@]1(Sc2ccc(C)cc2)CC(=O)N(c2cccc(SC)c2)[C@@H]1c1ccccc1 | 3.45%
CCCCN(C)CCC(=O)Nc1ccc(Cl)cc1 | -52.6% (active)
Cc1cccc(NC(=O)COc2ccc(Br)cc2C)n1 | 2.17%
COc1ccc(/C=N/NC(=O)CNC(=O)c2ccc(S(=O)(=O)N3CCCC3)cc2)c(OC)c1 | -0.269%
CC1(C(=O)O)CCN1C(=O)/C=C/c1ccccc1 (stereo not drawn) | 0%
CCOC(=O)C1=CCC(c2ccc(F)cc2)N(S(=O)(=O)c2ccc(C)cc2)C1 (stereo not drawn) | -25.7%
CN(C)C(=O)c1cccc(-c2cnc3sc(NCc4ccc5c(c4)OCO5)nn23)c1 | 59.7%
CN(C)CCOC1c2ccccc2-c2ccccc21 | -17.2%
O=C(c1cc2ccccc2o1)N1CCN(S(=O)(=O)c2ccc(Cl)s2)CC1 | -0.155%
Cc1cc(C(=O)N2CCCC2(C)C(=O)O)c(C)o1 (stereo not drawn) | 16.6%
COC(=O)c1cccc(NC(=O)CN2CCC(NC(=O)c3cc(OC)c(OC)c(OC)c3)CC2)c1 | 24%
COc1ccc(-c2cc(NC=O)c3ncc(-c4ccccc4)n3c2)cc1OC | -15.4%
CCN(CC)CCCSc1nc2ccccc2s1 | -73.9% (active)
CCCCCCCCNS(=O)(=O)CCNC1CCCCC1 | -69.1% (active)
CCOC(=O)c1c(NC(=O)COC(=O)c2ccc(S(=O)(=O)C(F)F)cc2)sc(C(=O)N(C)C)c1C | 13%

Compound | max response, negative = inhibition
Clc1cccc(Cl)c1OCCOCCNCc1ccccc1 | 43.5%
CC(=O)Nc1ccc(Nc2c([N+](=O)[O-])cc(S(C)(=O)=O)cc2[N+](=O)[O-])cc1 | -15.9%
CCCCCCCCN1C(=O)[C@H](CC(=O)NCC23CC4CC(CC(C4)C2)C3)C[C@@]2(C(=O)OC)CCCCC=C12 | 9.16%
Clc1cccc(Cc2c(-c3cccc(Cl)c3)nc3ccc(Cl)cn23)c1 | 33.1%
O=C(NCCS(=O)(=O)NCc1ccc(F)cc1)c1ccccc1 | -8.19%
CCOC(=O)C1CCCN(C(=O)/C=C/c2ccc(OC)cc2)C1 (stereo not drawn) | -24.9%
Cc1cccc(C(=O)NC2CCN(CC(=O)Nc3cccc(Cl)c3)CC2)c1 | -13.9%
O=C(CCCC(=O)N1CCN(c2cccc(Cl)c2)CC1)c1ccccc1 | 11.7%
CCOc1ccc(NS(=O)(=O)c2ccc(C(=O)NC3CCN(Cc4ccccc4)CC3)cc2)cc1 | -68.8% (active)
COc1cc2[nH]c(=O)n(Cc3ccc(C(=O)NC4CCN(Cc5ccccc5)CC4)cc3)c(=O)c2cc1OC | -79.7% (active)
CN1OC[C@@H]2CN(C(=O)c3cccnc3)[C@H](c3ccc(N4CCCCC4)cc3)C[C@@H]21 | 33.1%
CCNC(=O)c1cc2c(c(-c3cccc(-c4cncnc4)c3)n1)[C@H](CCO)N(C(C)=O)C2 | -53.7% (active)
O=C(NCCS(=O)(=O)N1CCN(c2ccccc2)CC1)c1cc(=O)c2ccccc2o1 | 9.87%
COc1ccccc1Cc1c(-c2ccc(Cl)cc2)nc2c3ccccc3ccn12 | 7.3%
NS(=O)(=O)c1ccc(CNC(=O)c2cc(S(=O)(=O)N3CCOCC3)ccc2N2CCCC2)cc1 | 0%
Cc1cn([C@H]2C[C@H](O)[C@@H](CNC(=O)[C@H](N)Cc3cccnc3)O2)c(=O)[nH]c1=O | 22.6%
COc1cccc(CN(C)CC(O)COC(c2ccccc2)c2ccccc2C)c1 (stereo not drawn) | -10.2%
O=C(Nc1ccc(Cl)cc1)c1csc([C@H]2C[C@H](O)[C@@H](CO)O2)n1 | 0%
